Measurements as given in PubChem BioAssay AID602384 (National Center for Advancing Translational Sciences (NCATS), 2012).
Activity calls are given as the source filed them. Calls come from the whole dose curve; as a rule, active = well fitted curve in the direction sought with a large enough effect; inactive = no such curve, though single readings can be large or run the other way.

biological target: Pyruvate kinase PKM (Homo sapiens) (UniProt P14618); experiment: qHTS for Activators of Human Muscle Isoform 2 Pyruvate Kinase: Extended Characterization; conditions: purified PKM2, ATP production, Kinase-Glo luminescence
Procedure: Human pyruvate kinase muscle 2 (hPK-M2) enzyme was supplied as a highly purified (>95% pure) preparation from Harvard Medical School and assayed for its ability to generate ATP from ADP using phosphoenolpyruvate (PEP) as a substrate. ATP generation was detected in a coupled reaction by luciferase-mediated luminescence, an ATP-dependent process. Pyruvate kinase substrates, PEP and ADP, were present in the assay at Km and approximately 10-fold below Km respectively. The enzyme was assayed at an intermediate level of activity to screen for both inhibitors and activators. NIH Chemical Genomics Center [NCGC] NIH Molecular Libraries Probe Centers Network [MLPCN] MLPCN Grant: MH085679 Assay Submitter (PI): Matthew G. Vander Heiden, Harvard Medical School
Three uL of substrate mix (at r.t.) in assay buffer (50 mM Imidazole pH7.2, 50 mM KCl, 7 mM MgCl2, 0.01% Tween 20, 0.05% BSA) was dispensed into white solid bottom 1,536 well microtiter plates so that the final concentrations of substrates in the assay were 0.1 mM ADP and 0.5 mM PEP. 23 nL of compound were delivered by a pin tool and 1 uL of enzyme mix (final concentration of 0.1 nM) in assay buffer (4 degree Celsius) was added. Plates were incubated at room temperature for 1 hour. Two uL of detection mix (Kinase-Glo, Promega; at 4 degree Celsius protected from light) was added and luminescence read by a ViewLux (Perkin Elmer) at 1 second exposure/plate. Data were normalized to the uninhibited (column 3) and AC100 inhibition (no enzyme in column 2). To monitor activation, the first column contained a titration of the activator, NCGC00031955-03 (16-point 1:2 dilutions in duplicate starting at 57 uM) and the first 16 rows of column 4 contained 57 uM of NCGC00031955-03.

Sequence of Pyruvate kinase PKM (Homo sapiens) (P14618 whole entry, looked up, canonical isoform): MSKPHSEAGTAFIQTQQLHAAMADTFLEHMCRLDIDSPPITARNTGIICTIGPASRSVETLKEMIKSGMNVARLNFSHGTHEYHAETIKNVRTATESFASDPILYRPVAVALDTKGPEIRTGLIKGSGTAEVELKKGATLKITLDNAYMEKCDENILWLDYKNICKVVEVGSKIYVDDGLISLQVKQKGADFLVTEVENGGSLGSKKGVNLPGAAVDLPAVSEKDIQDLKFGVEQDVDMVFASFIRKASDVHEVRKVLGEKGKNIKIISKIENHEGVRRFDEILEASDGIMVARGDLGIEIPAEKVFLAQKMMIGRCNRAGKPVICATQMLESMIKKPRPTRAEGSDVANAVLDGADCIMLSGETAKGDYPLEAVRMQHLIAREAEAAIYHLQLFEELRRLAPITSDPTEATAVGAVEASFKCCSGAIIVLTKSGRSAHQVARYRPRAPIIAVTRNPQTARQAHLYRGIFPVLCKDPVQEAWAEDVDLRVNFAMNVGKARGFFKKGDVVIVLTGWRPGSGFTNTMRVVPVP

Potency, active:
Cc1cc2c(s1)c1cnn(Cc3c(Cl)ccc(C)c3F)c(=O)c1n2C 1260 nM, COc1cccc(Cn2ncc3c4sc(S(C)=O)cc4n(C)c3c2=O)c1 (stereo not given) 73 nM, Cc1cc2c(s1)c1cnn(Cc3cc(F)ccc3F)c(=O)c1n2C 1120 nM, Cc1cc2c(s1)c1cnn(Cc3ccc(F)cc3F)c(=O)c1n2C 891 nM, Cc1cc2c(s1)c1cnn(Cc3cc(F)c(F)cc3F)c(=O)c1n2C 1120 nM
